Here are results for six compounds from PubChem BioAssay (NCI).

About 83,000 compounds went through this panel and 20% of them were active in at least one assay; those are over-represented in the sample as a whole.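 Step 1: grow cells in 96-well plates. Step 2: add test compound at a single concentration. Step 3: incubate 48 h. Step 4: record percent growth.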 Values without a mark were called inactive. Activity calls are given as the source filed them. The calls were made as follows: active = growth percent below 10; inactive = the rest.

Some test systems named below: HCT-15 colon; HT29 colon; SNB-75 CNS; SNB-19 CNS; U251 CNS; PC-3 prostate; SK-MEL-5 melanoma; UACC-62 melanoma; LOX IMVI melanoma; SK-MEL-28 melanoma; SK-MEL-2 melanoma; EKVX NSCLC; SN12C renal; UO-31 renal; TK-10 renal; ACHN renal; CAKI-1 renal; A498 renal; CCRF-CEM leukemia; MOLT-4 leukemia.
Common to all, as to experiment: NCI-60 one-dose screen, 48 h (100 = growth as untreated, 0 = no growth, -100 = all killed)
Common to all, as to details: 10 µM unless noted

Consider `COc1cc2nc3cc([N+](=O)[O-])ccc3c(NCCNCC(C)(C)O)c2cc1OC`, for which the growth with HCT-15 colon was 17%; with HT29 colon, -11.7% (active); in the assay with SNB-75 CNS it was -55.7% (active); with SNB-19 CNS it was -10.5% (active); with U251 CNS, -23.6% (active); with PC-3 prostate it was -35.6% (active). The growth in the assay with SK-MEL-5 melanoma is -71.3% (active); with UACC-62 melanoma, -48.6% (active); in the assay with LOX IMVI melanoma it was -40.9% (active); in the assay with SK-MEL-28 melanoma it was -25.7% (active); in the assay with SK-MEL-2 melanoma, -45.5% (active); in the assay on EKVX NSCLC it was 7.08% (active). The growth with SN12C renal is -17.1% (active); in the assay with UO-31 renal, 27.7%; in the assay with TK-10 renal it was 9.89% (active); in the assay on ACHN renal it was 6.39% (active); in the assay with CAKI-1 renal, 16.1%; in the assay on A498 renal, -48.8% (active). The growth was 0.0876% (active) in the assay on CCRF-CEM leukemia and 5.85% (active) with MOLT-4 leukemia.
On to `CC(C)=CCc1cc(O)c(O)c2oc3cc(O)cc(O)c3c(=O)c12`, for which the growth was 22.3% in the assay with HCT-15 colon; 91.7% in the assay on HT29 colon; 60.2% in the assay on SNB-75 CNS; 52.6% in the assay with SNB-19 CNS; 41% with U251 CNS; 68.8% in the assay with PC-3 prostate. Besides, the growth with SK-MEL-5 melanoma was 56.1%; in the assay with UACC-62 melanoma, 54%; in the assay with LOX IMVI melanoma, 32.6%; in the assay with SK-MEL-28 melanoma, 84.4%; in the assay with SK-MEL-2 melanoma it was 97.3%; in the assay on EKVX NSCLC, 78.2%. The growth was 58.4% in the assay on SN12C renal; 45.9% with UO-31 renal; 46.7% in the assay with TK-10 renal; 41.5% in the assay with ACHN renal; 36.7% in the assay on CAKI-1 renal; 101% in the assay on A498 renal. Moreover, the growth was 29.5% with CCRF-CEM leukemia and 31.9% in the assay with MOLT-4 leukemia.
Turning to `CCN(CC)/C([O-])=c1\cccc\c1=C1\N=C(c2ccccc2)N=C1[n+]1ccc(-c2ccccc2)cc1`, the growth with HCT-15 colon was 101%; in the assay with HT29 colon, 106%; in the assay with SNB-75 CNS, 93.7%; in the assay with SNB-19 CNS, 99.5%; in the assay with U251 CNS, 97.7%; with PC-3 prostate it was 92.8%. In addition, the growth was 93.8% in the assay with SK-MEL-5 melanoma; 93.6% with UACC-62 melanoma; 91.6% with LOX IMVI melanoma; 106% in the assay on SK-MEL-28 melanoma; 78.1% in the assay on SK-MEL-2 melanoma; 93.4% in the assay on EKVX NSCLC. Besides, the growth with SN12C renal was 89.5%; in the assay on UO-31 renal it was 37.1%; in the assay on TK-10 renal it was 102%; in the assay with ACHN renal, 95.8%; in the assay on CAKI-1 renal, 99.9%; with A498 renal, 96%. The values for the growth in the assay on CCRF-CEM leukemia and in the assay on MOLT-4 leukemia were 84.6% and 88%, respectively.
On to `COc1cc(-c2nc(SCCC(C)C)nc(Nc3ccc(F)cc3)c2C#N)cc(OC)c1OC`, for which the growth in the assay with HCT-15 colon is 88.8%; in the assay with HT29 colon, 55%; in the assay on SNB-75 CNS, 30.8%; in the assay with SNB-19 CNS it was 45.5%; with U251 CNS, 29.7%; in the assay with PC-3 prostate, 75.9%. Also, the growth in the assay with SK-MEL-5 melanoma is 97.6%; with UACC-62 melanoma, 80.5%; in the assay on LOX IMVI melanoma, 79.2%; in the assay on SK-MEL-28 melanoma, 104%; in the assay with SK-MEL-2 melanoma, 101%; with EKVX NSCLC it was 85%. Also, the growth in the assay on SN12C renal is 64.6%; in the assay with UO-31 renal it was 64.6%; in the assay with TK-10 renal, 41.4%; in the assay on ACHN renal it was 34.1%; in the assay on CAKI-1 renal, 49.6%; in the assay with A498 renal, 62.5%. Moreover, the growth in the assay on CCRF-CEM leukemia was 91.4%; in the assay on MOLT-4 leukemia it was 83.4%.
In the case of `N=C(N)SCc1c2ccccc2c(CSC(=N)N)c2ccccc12`, the growth in the assay on HCT-15 colon was 93.9%; in the assay on HT29 colon, 65.9%; in the assay on SNB-75 CNS, 89.5%; with SNB-19 CNS it was 111%; in the assay on U251 CNS, 61.1%; in the assay with PC-3 prostate it was 61.8%. Also, the growth in the assay on SK-MEL-5 melanoma was 68.9%; with UACC-62 melanoma it was 72.9%; with LOX IMVI melanoma, 55.7%; with SK-MEL-28 melanoma, 99%; in the assay with SK-MEL-2 melanoma, 79.2%; in the assay with EKVX NSCLC it was 76.5%. The growth in the assay on SN12C renal was 53.7%; in the assay on UO-31 renal, 80.8%; in the assay with TK-10 renal, 98.5%; in the assay on ACHN renal, 51.2%; in the assay with CAKI-1 renal, 61.7%; with A498 renal, 89.9%. Also, the growth was 6.24% (active) with CCRF-CEM leukemia and -5.95% (active) in the assay with MOLT-4 leukemia.
Regarding `Cc1cc(N2CCN(CC(=O)Nc3ccc4c(ccn4Cc4ccccc4)c3)CC2)nc(N2CCCCCC2)n1`, the growth in the assay with HCT-15 colon is 28.2%; in the assay with HT29 colon it was 5.17% (active); with SNB-75 CNS it was 66.6%; in the assay with SNB-19 CNS, 57.3%; in the assay on U251 CNS it was 38.4%; in the assay on PC-3 prostate, 28.2%. Moreover, the growth is 49.2% with SK-MEL-5 melanoma; 43.2% in the assay with UACC-62 melanoma; 34.9% in the assay with LOX IMVI melanoma; 63.4% in the assay with SK-MEL-28 melanoma; 64% in the assay with SK-MEL-2 melanoma; 57.5% in the assay with EKVX NSCLC. Besides, the growth with SN12C renal is 54.8%; in the assay on UO-31 renal it was -1.98% (active); with TK-10 renal, 73.1%; in the assay with ACHN renal it was 57.5%; with CAKI-1 renal it was 31.9%; in the assay on A498 renal, 5.69% (active). The growth with CCRF-CEM leukemia was 46.2%; in the assay with MOLT-4 leukemia it was 44.3%.
